Source: PubChem BioAssay (NCATS)
Several values for one entry are separate records, joined by “and”; a condition that tells them apart may be missing. Identical values can stand only once. Values without a mark were called inactive. Results filed as inconclusive are left out. Where a structure was tested more than once in an assay, its records may differ in their call. Activity calls are given as the source filed them. Unless noted, the call rests on the fitted dose curve; in most records, active means well fitted curve in the direction sought with a large enough effect; inconclusive means small, poorly fitted or top-dose-only effect, or another doubt; inactive means no such curve, though single readings can be large; an effect the other way counts as inactive or inconclusive.

Assays:
[1] = target: Tumor necrosis factor (Homo sapiens) (UniProt P01375); experiment: qHTS assay to identify small molecules that stimulate Tumor Necrosis Factor-alpha (TNF-alpha) secretion (AID 651757; active means well fitted curve in the direction sought with a large enough effect in the signal ratio; the % refers to the signal ratio; further: 0% is about no effect)
Tumor necrosis factor (Homo sapiens), sequence (P01375 whole entry, looked up): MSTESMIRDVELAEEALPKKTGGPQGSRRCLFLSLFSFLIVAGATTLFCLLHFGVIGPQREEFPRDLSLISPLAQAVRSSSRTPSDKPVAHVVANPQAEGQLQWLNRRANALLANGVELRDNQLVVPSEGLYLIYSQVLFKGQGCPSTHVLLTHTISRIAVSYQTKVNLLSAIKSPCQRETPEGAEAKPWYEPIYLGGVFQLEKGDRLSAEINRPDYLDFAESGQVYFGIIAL
Summary of the method: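 Read-out is HTRF, a TR-FRET sandwich of cryptate- and XL665-labeled anti-TNF-alpha antibodies detecting cytokine secreted by THP-1 cells. Cells had been incubated with test compounds at 37 C for 17 hrs beforehand.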

[2] = qHTS assay for environmental chemicals that activate the Aryl hydrocarbon Receptor (AhR) signaling pathway (AID 651777); conditions: 1A2-DRE human hepatoma cells, luciferase, 24 h; active compounds read high; further: % of control where 0% means no effect; nearly all actives have a fitted effect of over 15% in size
Summary of the method: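 Human hepatoma 1A2-DRE cells, stably carrying a dioxin response element and CYP1A2 promoter driving luciferase, were exposed to compounds for 24 hr at 37 C and 5% CO2. Luciferase signal was then read after 30 min One-Glo at room temperature.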

[3] = target: Peroxisome proliferator-activated receptor alpha (Homo sapiens) (UniProt Q07869); experiment: qHTS assay for small molecule agonists of the peroxisome proliferator-activated receptor alpha (PPARalpha) signaling pathway (AID 651778); conditions: PathHunter PPARalpha complementation, chemiluminescence, 6 h; max response: active compounds read high; further: potency means the concentration at half of the fitted maximal effect; on max response: % of control where 0% means no effect
Peroxisome proliferator-activated receptor alpha (Homo sapiens), sequence (Q07869 whole entry, looked up): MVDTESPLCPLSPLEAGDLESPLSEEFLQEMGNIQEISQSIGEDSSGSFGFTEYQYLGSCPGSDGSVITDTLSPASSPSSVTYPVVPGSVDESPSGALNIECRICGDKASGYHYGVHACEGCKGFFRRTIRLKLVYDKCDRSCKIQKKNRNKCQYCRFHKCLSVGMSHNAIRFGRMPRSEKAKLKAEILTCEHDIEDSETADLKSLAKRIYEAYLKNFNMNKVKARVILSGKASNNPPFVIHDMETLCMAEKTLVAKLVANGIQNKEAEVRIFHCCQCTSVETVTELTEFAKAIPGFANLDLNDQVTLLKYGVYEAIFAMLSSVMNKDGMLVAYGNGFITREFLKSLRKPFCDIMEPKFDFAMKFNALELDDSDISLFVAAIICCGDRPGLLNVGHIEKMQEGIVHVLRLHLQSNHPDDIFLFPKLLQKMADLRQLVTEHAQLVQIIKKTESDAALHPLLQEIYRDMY
Summary of the method: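 Cells plated at 2,000/well and held overnight at 37 C, 5% CO2, then compound added by pin tool for 6 hr; after PathHunter detection reagent and 60 min at room temperature, chemiluminescence from enzyme complementation was read.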

[4] = target: Nuclear receptor ROR-gamma (Homo sapiens) (UniProt P51449); experiment: qHTS assay for small molecule antagonists of the retinoid-related orphan receptor gamma (ROR-gamma) signaling pathway (AID 651802); further: nearly all actives have a fitted effect of over 60% in size; further: potency means the concentration at half of the fitted maximal effect
Nuclear receptor ROR-gamma (Homo sapiens), sequence (P51449 whole entry, looked up): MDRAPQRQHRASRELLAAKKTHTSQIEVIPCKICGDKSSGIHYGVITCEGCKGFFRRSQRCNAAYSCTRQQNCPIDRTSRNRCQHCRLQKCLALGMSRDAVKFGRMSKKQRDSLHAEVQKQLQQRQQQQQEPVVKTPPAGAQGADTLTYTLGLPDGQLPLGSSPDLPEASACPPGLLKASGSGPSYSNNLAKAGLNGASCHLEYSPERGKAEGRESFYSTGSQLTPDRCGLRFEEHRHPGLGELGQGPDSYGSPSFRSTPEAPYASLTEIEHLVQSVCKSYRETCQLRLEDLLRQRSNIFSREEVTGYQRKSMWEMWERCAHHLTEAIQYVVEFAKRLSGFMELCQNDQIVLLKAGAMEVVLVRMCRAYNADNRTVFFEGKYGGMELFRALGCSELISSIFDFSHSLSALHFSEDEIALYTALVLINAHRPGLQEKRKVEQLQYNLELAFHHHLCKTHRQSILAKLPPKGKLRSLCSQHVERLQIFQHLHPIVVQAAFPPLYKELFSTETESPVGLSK
Summary of the method: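 CHO, TET-inducible ROR + RORE-LUC reporter, 1536-well qHTS. Compound pinned, doxycycline added, 16hr 37C/5% CO2. ONE-Glo, 30 min RT, luminescence; signal drop scored as antagonism.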

[5] = qHTS assay for small molecule agonists of the antioxidant response element (ARE) signaling pathway measured by Nrf2-dependant transcriptional activity (AID 720636; active means well fitted curve in the direction sought with a large enough effect in the repeat runs; an effect the other way counts as inactive or inconclusive; further: % of control where 0% means no effect)
Summary of the method: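 ARE-luc HepG2 cells carrying an Nrf2-responsive luciferase reporter were plated in medium with 1% dialyzed FBS, left 6 hr at 37 C to attach, then exposed to compound for 16 hr. Luciferase luminescence was read after ONE-Glo addition.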

[6] = qHTS assay for small molecule antagonists of the retinoid-related orphan receptor gamma (ROR-gamma) signaling pathway - cell viability counter screen (AID 720652; active means well fitted curve in the direction sought with a large enough effect in the repeat runs; an effect the other way counts as inactive or inconclusive;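 further: series mostly up to about 92 µM; compound exposure lasted 16 hr before ATP read; on the % scale 0 is the no-effect control and ±100 the full control effect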)
Summary of the method: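 Luminescence from CellTiter-Glo after 30 min at room temperature reported cellular ATP as the cytotoxicity measure. Cells were the CHO reporter line with doxycycline-induced ROR-gamma expression, exposed to compound for 16 hr at 37 C.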

[7] = qHTS assay for small molecule agonists of the antioxidant response element (ARE) signaling pathway measured by Nrf2-dependant transcriptional activity - cell viability counter screen (AID 720653; active means well fitted curve in the direction sought with a large enough effect in the repeat runs; an effect the other way counts as inactive or inconclusive; further: on the % scale 0 is the no-effect control and ±100 the full control effect); conditions: ARE-bla HepG2 viability, CellTiter-Glo ATP luminescence, 16 h; max response: active compounds read low
Summary of the method: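 ARE-bla HepG2 cells (2,000/well) rested 5 hrs at 37C/5% CO2, then exposed to compounds in DMSO for 16 hrs. Viability was read in the same wells as intracellular ATP by luminescence, 30 min at room temperature after reagent addition.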

[8] = qHTS Assay for Identifying Gametocytocidal Compounds (AID 743244); further: potency means the concentration at half of the fitted maximal effect;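 on max response: on the % scale 0 is the no-effect control and ±100 the full control effect; actives lower the fluorescent signal which means gametocytes are killed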; conditions: P. falciparum 3D7 stage III-V gametocytes, alamarBlue, 72 h; max response: active compounds read low
Summary of the method: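 In this qHTS viability screen, late-stage 3D7 gametocytes are incubated with compound for 72 h, then with alamarBlue for 24 h; reduced resorufin fluorescence marks killing.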

[9] = qHTS assay for cell viability of HEK293 cells (AID 743288); conditions: ATP luminescence (CellTiter-Glo), 18 h; max response: active compounds read low; further: nearly all actives have a fitted effect of over 50% in size; further: potency means the concentration at half of the fitted maximal effect; on max response: on the % scale 0 is the no-effect control and ±100 the full control effect
Summary of the method: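 HEK293 parental, 2,000 cells/well; ≥5 h pre-incubation 37 C; pintool compound addition; 18 h, 37 C; CellTiter-Glo 30 min RT; luminescence read.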

[10] = qHTS for small molecule inhibitors of Yes1 kinase: Counter Assay (AID 686950);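 further: no kinase present so only ADP-Glo detection of a fixed ADP amount is tested; luminescence from ADP-Glo reporting ADP in a fixed ATP and ADP mixture; series mostly up to about 77 µM; 0% = DMSO wells with ATP plus ADP and -100% = ATP-only wells without ADP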
Summary of the method: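 Enzyme-free ADP-Glo interference check: compounds were preincubated 20 min in buffer, then an ATP/ADP mix (0.08 mM ATP, 0.02 mM ADP final) was added for 60 min at room temperature before two-step ADP-Glo luminescence detection.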

[11] = target: Tyrosine-protein kinase Yes (Homo sapiens) (UniProt P07947); experiment: qHTS for small molecule inhibitors of Yes1 kinase: Primary Screen (AID 686947);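 further: plate controls were DMSO with enzyme for no effect and no-enzyme DMSO wells for full effect; nearly all actives have a fitted effect of over 60% in size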
Tyrosine-protein kinase Yes (Homo sapiens), sequence (P07947 whole entry, looked up): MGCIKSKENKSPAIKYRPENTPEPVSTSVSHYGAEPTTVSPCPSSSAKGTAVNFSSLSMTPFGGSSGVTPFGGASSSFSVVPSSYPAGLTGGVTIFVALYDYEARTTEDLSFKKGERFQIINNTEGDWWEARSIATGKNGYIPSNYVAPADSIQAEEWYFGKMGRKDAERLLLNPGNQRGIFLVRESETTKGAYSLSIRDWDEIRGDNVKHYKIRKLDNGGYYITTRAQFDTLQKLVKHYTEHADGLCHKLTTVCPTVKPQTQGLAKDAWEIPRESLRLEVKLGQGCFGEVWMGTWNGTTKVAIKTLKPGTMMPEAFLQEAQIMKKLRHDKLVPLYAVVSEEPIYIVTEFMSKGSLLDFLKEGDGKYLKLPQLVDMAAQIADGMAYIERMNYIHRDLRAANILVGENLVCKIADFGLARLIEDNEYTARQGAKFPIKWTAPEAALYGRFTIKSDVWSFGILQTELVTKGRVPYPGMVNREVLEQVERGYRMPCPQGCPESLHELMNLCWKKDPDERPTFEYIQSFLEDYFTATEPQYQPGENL
Summary of the method: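 Yes1 (4 nM) preincubated 20 min with compound, then 60 min room-temperature reaction with 0.1 mM ATP and 0.3 mg/mL poly(E4Y) in pH 7.5 Tris, 10 mM MgCl2. ADP measured by ADP-Glo luminescence, normalised to enzyme/no-enzyme controls.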

[12] = qHTS assay to identify small molecules that stimulate interleukin-8 (IL-8) secretion (AID 651758; active means well fitted activation curve with a large enough effect in the signal ratio; the % refers to the signal ratio; further: 0% is about no effect)
Summary of the method: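 THP-1, 2000 cells/well; cpd 16 h, 37 C; add cryptate + XL665 anti-IL-8 Abs; RT 1-3 h; TR-FRET read.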

[13] = qHTS for compounds that reverse cellular toxicity of Amyloid beta (A-beta) peptide in yeast: LOPAC Validation Assay (AID 720559);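 further: plate controls were DMSO for no effect and equimolar ferric chloride plus clioquinol rescue for full effect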
Summary of the method: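 Medium dispensed, compounds pinned, A-beta yeast suspension added; plates held at 30 C for 48 hr; absorbance measured at 600 nm to gauge growth; values scaled between DMSO and FeCl3/clioquinol (equimolar) controls.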

[14] = qHTS for Activators of Parkin Expression: LOPAC Validation Assay (NLuc Reporter) (AID 720572;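 further: 0% = DMSO and 100% = positive control compound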)
Summary of the method: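 Neuronal line stably carrying a FLuc/NLuc coincidence reporter under the Parkin promoter, seeded 24 h, then dosed in 7-point series for 24 h at 37 C. NLuc luminescence read after FLuc; normalized to DMSO and positive control (100%).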

[15] = target: T1, Hexokinase-4 (Homo sapiens) + Glucokinase regulatory protein (Homo sapiens) (UniProt P35557+Q14397); experiment: qHTS assay for inhibitors of recombinant human GCK-GKRP interaction: Diaphorase-coupled assay (AID 743205)
T1 sequence (P35557 whole entry, looked up): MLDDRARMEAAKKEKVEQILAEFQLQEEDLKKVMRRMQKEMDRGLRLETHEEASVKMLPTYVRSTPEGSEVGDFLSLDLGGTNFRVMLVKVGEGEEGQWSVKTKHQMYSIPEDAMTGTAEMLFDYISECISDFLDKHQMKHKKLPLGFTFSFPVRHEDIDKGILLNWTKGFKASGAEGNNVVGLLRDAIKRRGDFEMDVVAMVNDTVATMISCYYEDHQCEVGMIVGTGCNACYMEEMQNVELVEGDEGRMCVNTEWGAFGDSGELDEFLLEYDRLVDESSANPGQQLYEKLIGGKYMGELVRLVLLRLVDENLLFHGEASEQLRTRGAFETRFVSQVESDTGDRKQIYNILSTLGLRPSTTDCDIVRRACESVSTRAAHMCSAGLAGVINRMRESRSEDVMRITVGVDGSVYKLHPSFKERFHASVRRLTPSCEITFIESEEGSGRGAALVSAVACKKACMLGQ
T1 sequence (Q14397 whole entry, looked up): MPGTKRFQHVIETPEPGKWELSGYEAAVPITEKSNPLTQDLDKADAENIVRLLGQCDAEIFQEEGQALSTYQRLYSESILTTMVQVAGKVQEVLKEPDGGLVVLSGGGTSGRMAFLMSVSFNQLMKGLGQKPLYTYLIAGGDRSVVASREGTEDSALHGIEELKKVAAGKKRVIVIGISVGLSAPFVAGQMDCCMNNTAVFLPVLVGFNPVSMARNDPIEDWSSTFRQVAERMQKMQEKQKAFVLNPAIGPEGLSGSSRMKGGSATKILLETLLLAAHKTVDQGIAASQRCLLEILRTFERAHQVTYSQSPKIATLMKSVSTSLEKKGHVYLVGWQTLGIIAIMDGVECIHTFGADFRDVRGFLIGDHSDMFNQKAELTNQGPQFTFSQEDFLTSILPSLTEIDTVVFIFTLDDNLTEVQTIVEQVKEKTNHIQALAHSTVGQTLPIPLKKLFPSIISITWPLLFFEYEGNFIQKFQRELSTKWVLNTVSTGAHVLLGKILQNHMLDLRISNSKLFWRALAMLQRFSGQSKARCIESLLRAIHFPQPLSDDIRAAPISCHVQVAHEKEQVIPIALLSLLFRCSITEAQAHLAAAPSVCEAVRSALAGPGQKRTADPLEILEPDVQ
Summary of the method: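 25 mM Hepes pH 7.6, 5 mM glucose, 0.4 mM ATP, 4 U/ml G6PDH; 10 nM each GST-GCK/FLAG-GKRP. Kinetic fluorescence read, 1/min × 30 min. Normalized: DMSO ± enzyme = max/min.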

[16] = target: T1, Hexokinase-4 (Homo sapiens) + Glucokinase regulatory protein (Homo sapiens); experiment: qHTS assay for inhibitors of recombinant human GCK-GKRP interaction: ADP-Glo assay (AID 743206);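 further: plate controls were DMSO plus enzyme for no effect and no enzyme for full effect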
Summary of the method: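 GST-GCK and FLAG-GKRP (15 nM each in the dispensed mix, with 2 uM S6P) react with 0.4 mM ATP and 5 mM glucose (final) in Hepes pH 7.6 for 60 min at room temperature. ADP is measured by ADP-Glo luminescence.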

[17] = qHTS assay for small molecule disruptors of the mitochondrial membrane potential - 1 hr assay (AID 651754; calls by dose curve; further: nearly all actives have a fitted effect of over 35% in size; further: potency means the concentration at half of the fitted maximal effect)
Summary of the method: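 HepG2, 2,000 cells/well, overnight attachment; cpd or DMSO 1 hr, 37C/5% CO2; Mito-MPS dye 30 min, 37C; fluorescence monomer (490/535) and aggregate (540/590).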

[18] = qHTS assay for small molecule disruptors of the mitochondrial membrane potential - 5 hr assay (AID 651755; calls by dose curve; further: nearly all actives have a fitted effect of over 40% in size; further: potency means the concentration at half of the fitted maximal effect)
Summary of the method: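 HepG2 cells, attached overnight at 37C, were exposed to compound or DMSO for 5 hr at 37C, 5% CO2. Mito-MPS dye was then added for 30 min, and fluorescence read at 490/535 nm (monomers) and 540/590 nm (aggregates).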

## Cc1nnc(NS(=O)(=O)c2ccc(N)cc2)s1
[1]
  outcome: inactive
[2]
  activation: -0.461%
[3]
  max response: 6.59%
[4]
  Potency: inactive
[5]
  outcome: inactive
[6]
  Potency: inactive
[7]
  max response: 4.88%
[8]
  max response: -4.6%
[9]
  max response: 0.46%

## OC(Cn1cncn1)(Cn1cncn1)c1ccc(F)cc1F
[2]
  activation: -1.75%
[3]
  max response: -1.95%
[5]
  outcome: inactive
[7]
  max response: 0.0873%
[8]
  max response: -0.14%
[9]
  max response: -6.93%

## NC1(c2ccc(-c3nc4ccn5c(=O)[nH]nc5c4cc3-c3ccccc3)cc2)CCC1
[10]
  outcome: inactive
[8]
  Potency: 11.8 µM (active)

## O=S(=O)(c1cccc2cnccc12)N1CCCNCC1
[11]
  outcome: inactive
[10]
  outcome: inactive
[8]
  max response: -7.26%

## CC(=O)Oc1ccccc1C(=O)Nc1ncc([N+](=O)[O-])s1
[3]
  max response: -4.4%
[5]
  outcome: inactive
[9]
  Potency: 28.2 µM (active)

## Cc1ncc([N+](=O)[O-])n1CCO
[12]
  outcome: inactive
[2]
  activation: -0.201%
[3]
  max response: -0.879%
[4]
  Potency: inactive
[5]
  outcome: inactive
[6]
  Potency: inactive
[7]
  max response: -1.04%
[8]
  max response: -1.29%
[9]
  max response: -4.68%

## CC(=O)[C@H]1CC[C@H]2[C@@H]3CCC4=CC(=O)CC[C@]4(C)[C@H]3CC[C@]12C
[1]
  outcome: inactive
[2]
  activation: 0.0693% and 1.75% and -2.26%
[3]
  max response: 1.94% and -2.09% and -1.65%
[13]
  outcome: inactive
[14]
  outcome: inactive
[5]
  outcome: inactive
[7]
  max response: -18% and -11.7% and -23.6%
[15]
  outcome: inactive
[16]
  outcome: inactive
[8]
  max response: -0.829% and 23.1%
[9]
  Potency: 44.7 µM (active)
  max response: -28%

## NC(N)=NC(N)=NCCc1ccccc1
[1]
  outcome: inactive
[2]
  activation: 1.08% and -0.702%
[3]
  Potency: 35.5 µM (active)
  max response: -1.6%
[4]
  Potency: 16.8 µM (active)
[5]
  outcome: inactive
[6]
  Potency: inactive
[7]
  max response: -24.7% and -24.4%
[8]
  max response: 18.8% and 0.965%
[9]
  max response: -5.89% and -15.7%

## CC1CC2C3CCC4=CC(=O)C=C[C@]4(C)[C@@]3(F)[C@@H](O)C[C@]2(C)[C@@]1(O)C(=O)CO (stereo partly specified)
[13]
  outcome: inactive
[14]
  outcome: inactive
[15]
  outcome: inactive
[16]
  outcome: inactive
[8]
  max response: 8.59%

## CC1=NN(c2ccccc2)C(=O)C1
[1]
  outcome: inactive
[3]
  max response: -0.816% and -5.33%
[4]
  Potency: inactive
[5]
  outcome: inactive
[6]
  Potency: inactive
[7]
  max response: -3.99% and -6.22%
[8]
  max response: -1.13%
[9]
  max response: -6.75% and -3.56%

## COc1ccc2cc3[n+](cc2c1OC)CCc1cc2c(cc1-3)OCO2
[17]
  Potency: 21.1 µM (active)
[18]
  Potency: 9.44 µM (active)
[3]
  max response: -3.31%
[4]
  Potency: inactive
[5]
  outcome: inactive
[6]
  Potency: inactive
[7]
  max response: -27.8%
[9]
  max response: -16%

## N=C(N)c1ccc(OCCCCCOc2ccc(C(=N)N)cc2)cc1
[1]
  outcome: inactive
[3]
  max response: -3.05% and -5.88%
[5]
  outcome: inactive
[6]
  Potency: inactive
[7]
  max response: -9.35% and -16.5%
[8]
  Potency: 6.31 µM (active)
[9]
  max response: -23.8% and -12.7%

## CC(C)C[C@H](NC(=O)[C@H](CCc1ccccc1)NC(=O)CN1CCOCC1)C(=O)N[C@@H](Cc1ccccc1)C(=O)N[C@@H](CC(C)C)C(=O)[C@@]1(C)CO1
[11]
  outcome: inactive
[10]
  outcome: inactive
[8]
  Potency: 0.0118 µM (active)

## CCc1cc(C(N)=S)ccn1
[17]
  Potency: inactive
[18]
  Potency: inactive
[1]
  outcome: inactive
[3]
  max response: -3.66% and -3.46%
[4]
  Potency: inactive
[5]
  outcome: inactive
[6]
  Potency: inactive
[7]
  max response: -5.32% and -4.73%
[8]
  max response: -11%
[9]
  max response: 6.59% and -10.6%

## CNC(=O)c1cc(Oc2ccc(NC(=O)Nc3ccc(Cl)c(C(F)(F)F)c3)cc2)ccn1
[10]
  outcome: inactive
[8]
  max response: -3.89% and 12.7% and 20%

## Nc1nc(N)c2nc(CNc3ccc(C(=O)NC(CCC(=O)O)C(=O)O)cc3)cnc2n1 (stereo unspecified)
[2]
  activation: -4.32%
[3]
  max response: -1.16%
[13]
  outcome: inactive
[14]
  outcome: inactive
[5]
  outcome: inactive
[15]
  outcome: inactive
[16]
  outcome: inactive
[8]
  max response: 32.7%

## COc1cc2c(Nc3ccc(Br)cc3F)ncnc2cc1OCC1CCN(C)CC1
[10]
  outcome: inactive
[8]
  Potency: 9.35 µM (active) and 5.62 µM (active)

## Cc1nnc(C(=O)NC(C)(C)c2nc(C(=O)NCc3ccc(F)cc3)c(O)c(=O)n2C)o1
[11]
  outcome: inactive
[10]
  outcome: inactive
[8]
  max response: 3.93%

## Cc1c(-c2ccc(O)cc2)n(Cc2ccc(OCCN3CCCCCC3)cc2)c2ccc(O)cc12
[11]
  outcome: inactive
[10]
  outcome: inactive

## Cc1ccnc2c1NC(=O)c1cccnc1N2C1CC1
[1]
  outcome: inactive
[2]
  activation: 0.221%
[3]
  max response: -3.94%
[4]
  Potency: inactive
[5]
  outcome: inactive
[6]
  Potency: inactive
[7]
  max response: -0.463%
[8]
  max response: 21.9%
[9]
  max response: -6.97%
